Measurements published in PubChem BioAssay AID1851 (National Center for Advancing Translational Sciences (NCATS), 2009).
Values joined by “and” are separate entries in the source; they are usually repeats but may differ in a detail not shown here. Equal values may be shown once. Among all 16,000 compounds or so, about 5,800 (36%) were called active. About 23% were inconclusive and are not listed. The call rests on the fitted dose curve; in most records, active means well fitted curve in the direction sought with a large enough effect; inconclusive means small, poorly fitted or top-dose-only effect, or effect the other way; inactive means no such curve, though single readings can be large or run the other way. This is one part of the list.

Target: Cytochrome P450 2C19 (Homo sapiens) (UniProt P33261)
Sequence (P33261 whole entry, looked up): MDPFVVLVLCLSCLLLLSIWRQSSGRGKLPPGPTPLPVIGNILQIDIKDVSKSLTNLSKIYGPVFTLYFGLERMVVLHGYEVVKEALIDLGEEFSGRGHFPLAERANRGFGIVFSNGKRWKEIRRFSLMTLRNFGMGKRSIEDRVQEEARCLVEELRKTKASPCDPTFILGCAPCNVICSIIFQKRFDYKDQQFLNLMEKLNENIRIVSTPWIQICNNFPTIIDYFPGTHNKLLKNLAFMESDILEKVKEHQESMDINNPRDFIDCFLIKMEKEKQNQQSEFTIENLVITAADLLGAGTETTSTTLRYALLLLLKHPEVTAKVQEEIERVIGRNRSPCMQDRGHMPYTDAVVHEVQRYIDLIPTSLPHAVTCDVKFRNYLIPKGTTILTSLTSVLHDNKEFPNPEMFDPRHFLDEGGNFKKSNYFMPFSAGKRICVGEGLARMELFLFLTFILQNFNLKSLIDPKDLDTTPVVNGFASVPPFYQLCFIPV
Assay: Cytochrome panel assay with activity outcomes
Details: recombinant CYP, pro-luciferin dealkylation, luminescence, p450-cyp2c19; series mostly up to 57.1 µM
On the % scale 0 is the no-effect control and ±100 the full control effect.

AC50, active:
CCOC(=O)c1nnn(-c2nc(OC)nc(N3CCCCC3)n2)c1-c1ccccc1 7.94 µM
CN(C)c1ccc(-c2cncnc2-n2ccnc2)cc1 3.98 µM
Cc1cccc2c(SCC(=O)NCC3CCCO3)nc(-c3ccc(F)cc3)nc12 (configuration not stated) 1.26 µM
COc1ccc(NC(=S)Nc2ncccc2C)c(OC)c1 3.55 µM
Cc1cc(C2C(C#N)=C(N)Oc3n[nH]c(C)c32)c(C)s1 (configuration not stated) 11.2 µM
CC(C)C(=O)Nc1ccc(Sc2ccc(F)cc2)cc1 7.94 µM
O=C(NCC(c1cccnc1)N1CCOCC1)Nc1ccccc1 (configuration not stated) 17.8 µM
O=C1C(=O)c2ccccc2C(O)=C1C(C1=C(O)c2ccccc2C(=O)C1=O)c1ccc(Cl)cc1 3.98 µM
CCCc1ccc(Oc2cc(C)nc(N3CCOCC3)n2)cc1 11.2 µM
Clc1ccccc1NN(Cc1ccncc1)c1ccccc1Cl 1.26 µM
COc1cccc(C2C3(C#N)C(N)=NC(OC)(OC)C23C#N)c1 (configuration not stated) 4.47 µM
O=C(CN(Cc1ccco1)C(=O)c1cccc(Cl)c1)Nc1c(Cl)cc(Cl)cc1Cl 10 µM
Cc1ccc(N=CC2=C(O)CC(c3ccco3)CC2=O)cc1 (configuration not stated) 7.94 µM
Cc1cc(C)n(C(=O)CCCCCCCCC(=O)n2nc(C)cc2C)n1 3.55 µM
COc1cccc(C2=NOC(C(=O)NCc3ccccc3)C2)c1 (configuration not stated) 3.98 µM
CN1CC(c2ccccn2)C2(SC(=S)N(Cc3ccccc3)C2=O)C12C(=O)Nc1ccccc12 (configuration not stated) 1.12 µM
CCOC(=O)C1=C(C)N=C2SC(C(=O)OC)=CC(=O)N2C1c1ccc(F)cc1 (configuration not stated) 1.26 µM
Cc1ccc(C(OC(=O)c2ccco2)C(=O)NC2CCCCC2)cc1 (configuration not stated) 17.8 µM
Cc1cc(C)n(C(=O)c2cc3ccccc3c(=O)o2)n1 1.58 µM
Cc1ccc(-c2cc(C(=O)NN=C3CCCC3)c3ccccc3n2)cc1 28.2 µM
COc1ccc(C(=O)c2ccc(OC)c(OC)c2)cc1OC 2.82 µM
O=C(NCc1cccnc1)C1COc2ccccc2O1 (configuration not stated) 8.91 µM
Cc1ccc(S(=O)(=O)Nc2ccccc2C=O)cc1 5.01 µM
Cc1ccc2c(c1)N(CC(=O)NC1CCC(C)CC1)C(=O)CO2 (configuration not stated) 2.82 µM
COc1cccc(Cn2c(=O)cnc3cnc(Oc4cccc(Cl)c4)nc32)c1 25.1 µM
O=C(c1ccccc1)C1CN(c2ccccc2)CC1c1ccc(Cl)cc1 (configuration not stated) 3.98 µM
O=S1(=O)[C@H]([C@H]2CC3c4ccccc4C2c2ccccc23)[C@@H](N2CCCCC2)[C@@H]1c1ccccc1 2.51 µM
CCCCOC(=S)NC(=O)c1sc2ccccc2c1Cl 0.794 µM
O=C(CSc1nc2ccccc2c(=O)n1CCCC(=O)N1CCCC1)NCc1ccco1 4.47 µM
Cc1ccc(C(C(=O)NCc2ccco2)N(C(=O)CNC(=O)c2cccs2)c2ccc(C)cc2C)cc1 (configuration not stated) 1.12 µM
O=C(CN(Cc1ccco1)C(=O)c1ccccc1)Nc1ccc(Cl)c(Cl)c1 3.16 µM
O=C1N=C(N2CCC(Cc3ccccc3)CC2)S/C1=C/c1cn[nH]c1-c1ccccc1 3.55 µM
Cc1ccc(OCC(O)CNC(=O)c2ccccc2C(=O)O)cc1 (configuration not stated) 20 µM
FC(F)(F)c1nc2ccccc2nc1N/N=C/c1ccc(Cl)cc1 3.55 µM
CC(C)(CC(=O)N1CCN(c2ccc(Cl)cc2)CC1)CC1=NS(=O)(=O)c2ccccc2N1 7.94 µM
COC(=O)c1ccc2ccn(CC(=O)NC3CCCCC3)c2c1 1.58 µM
O=C(Cc1ccc(-n2c(=O)[nH]c3ccccc3c2=O)cc1)N1CCN(c2cccc(Cl)c2)CC1 8.91 µM
COc1ccc(S(=O)(=O)N2CC3CCCN3c3ccc(C(F)(F)F)cc32)cc1 (configuration not stated) 0.562 µM
C[C@@H]1O[C@H]2C3=C(C(=O)[C@H]4O[C@@H]4[C@H]3O)[C@@H]1[C@@H]1[C@@H](C)OC=C3[C@H](O)[C@H]4O[C@@H]4/C(=N\OCc4ccccc4)[C@]312 0.631 µM
O=C1CCN(S(=O)(=O)c2ccccc2)N1 17.8 µM
CCC(CC)c1nnc(NC(=O)c2cccc(S(=O)(=O)N3CCc4ccccc43)c2)s1 7.94 µM
COc1cccc(NC(=S)NNC(=O)C(C)n2nc(C)c([N+](=O)[O-])c2C)c1 (configuration not stated) 7.94 µM
CC(C)Cn1c(C(C)C)nc([N+](=O)[O-])c1S(=O)(=O)c1ccc(F)cc1 5.01 µM
Clc1ccc(Sc2cc(N3CCOCC3)nc(-c3ccccc3)n2)cc1 3.55 µM

AC50, inactive:
Cn1cccc1C(=O)N1CCC2(CC1)CN(Cc1ccc(C#N)cc1)C2
N[C@H](C(=O)O)[C@@H]1C[C@@H]1C(=O)O
CN(C)Cc1ccccc1-c1nccc(NCc2cccs2)n1
COCC(=O)N1CCC2(CCCN(c3ncccn3)C2)CC1
C[C@@H]1[C@H]2CC[C@@H]3[C@@H]4CC=C5C[C@@H](N(C)C)CC[C@]5(C)[C@@H]4CC[C@@]32CN1C
CS(=O)(=O)Nc1cccc(-c2nc(N3CCOCC3)c3ccccc3n2)c1
Cc1noc(C)c1C(=O)N1CCC2(CCCN(Cc3ccccc3)C2)CC1
O=C(N/N=C/c1ccc(F)cc1)c1ccc(Br)cc1
Cc1ccccc1OCC(=O)OC1CCN(C)CC1
CCOC(=O)C1=C(O)/C(=C/c2cc(OC)c(OC)c(OC)c2)N=C1C
Cc1ccnc(NS(=O)(=O)c2ccc(N)cc2)n1
NC(=NCc1ccc(Cl)c(Cl)c1)NC(=O)c1nc(Cl)c(N)nc1N
C[C@@]1(C(=O)O)NCCc2cc(O)c(O)cc21
COc1cc(CC(=O)O)ccc1O
C=CCN1CCc2c(cc(O)c(O)c2Br)[C@H](c2ccccc2)C1
COc1cccc(Cn2c(=O)c(-c3cccc(C#N)c3)nc3cnc(Nc4ccccc4)nc32)c1
COCCNc1nc(-c2ccccc2CN(C)C)nc2ccccc12
CC(C)[C@H](CO)Nc1nc(Nc2cc(N)cc(Cl)c2)c2ncn(C(C)C)c2n1
COC(=O)[C@](C)(N)Cc1ccc(O)cc1
Cc1ccc(-n2c(-c3ccccc3)cc(=O)nc2C)cc1
Cc1noc(C)c1C(=O)N1CCC2(CC1)CN(c1ncccn1)C2
COc1cc(/C=N/NC(=O)c2cccnc2)ccc1OC(=O)c1ccc2c(c1)OCO2
NC[C@H](O)C1CCCCCCC1
COc1ccccc1CN1CC[C@@]2(CCCN(C(=O)c3cccn3C)C2)C1
CCOC(=O)c1ccc(Cl)c(NC(=O)c2ccc(-c3ccccc3)cc2)c1
COc1cc(C2C(C#N)=C(N)OC3=C2C(=O)CCC3)c([N+](=O)[O-])cc1OC (configuration not stated)
O=C(O)CC[C@@H](C(=O)O)N1C(=O)c2ccccc2C1=O
CCOc1ccc(/C(O)=C2/C(=O)C(=O)N(CCOCCO)C2c2cccnc2)cc1 (configuration not stated)
NC(N)=[N+]1CCc2ccccc2C1
Cc1nc2cnc(N(C)C)nc2n(CCC#N)c1=O
COc1ccc(CNc2nc3nc4c(c(=O)n3[nH]2)CCC4)cc1
CCCCN1CCCC[C@H]1C(=O)Nc1c(C)cccc1C
CN(C)c1ncc2nc(-c3cc(F)cc(F)c3)c(=O)n(C[C@H]3CCCO3)c2n1
CCc1nnc(NC(=O)CSc2ncnc3c2cnn3-c2ccc(OC)cc2)s1
COc1ccccc1C(=O)NN1C(=O)C2C3C=CC(O3)C2C1=O (configuration not stated)
CCN1CCN(c2cc(=O)n(-c3cc(Cl)ccc3C)c(=O)[nH]2)CC1
Cc1cnc(CNc2ncncc2-c2ccccc2CN(C)C)cn1

activity, negative = inhibition, inactive:
C/C(=N/O)[C@@H]1C[C@H](CC(=O)O)C1(C)C 23% [at 11.4 µM]
CC(=O)OC[C@@H]1O[C@@H](O/N=C2/C[C@@H](O)[C@@H](O)[C@@H]3[C@@H]4C(=O)N(C[C@@H]5CCCO5)C(=O)[C@H]4CC[C@H]23)[C@H](OC(C)=O)[C@H](OC(C)=O)[C@@H]1OC(C)=O -5.2% [at 11.4 µM]
Nc1nc(N)c2[nH]cnc2n1 (tested in a mixture with another compound) 6.99% [at 11.4 µM]
CO[C@H]1COC(=O)C/C=C\[C@H](C)[C@@H](NS(=O)(=O)c2ccc(C)cc2)COC(=O)C/C=C\[C@@H]1C 1.28% [at 11.4 µM] and 16.7% [at 11.4 µM]
Cc1cccc(C)c1NC(=O)CN1CCN(CCCC(c2ccc(F)cc2)c2ccc(F)cc2)CC1 -29.9% [at 25.6 µM]
O=C(Cn1ccc(=O)[nH]c1=O)Nc1ccc(C(=O)O)c(O)c1 40.8% [at 11.4 µM]
COc1cc(C2SCCCCCCCCCCSC(c3ccc(O)c(OC)c3)SCCCCCCCCCCS2)ccc1O (configuration not stated) 20.3% [at 11.4 µM]
Cn1c(N)nc2c(nc(OCc3ccccc3)n2[C@@H]2O[C@H](CO)[C@@H](O)[C@@H]2O)c1=O -3.29% [at 11.4 µM]
N[C@@H](Cc1nn[nH]n1)C(=O)O -17.6% [at 11.4 µM]
CO[C@]1(NC(=O)C2SC(=C(C(N)=O)C(=O)O)S2)C(=O)N2C(C(=O)O)=C(CSc3nnnn3C)CS[C@H]21 (some centres not stated) -28.9% [at 25.6 µM]
O=c1n(-c2ccccc2)c(=O)n2n1CC[C@H]1/C(=N\OC[C@@H](O)COCc3ccco3)[C@H]3O[C@@H]3[C@@H](O)[C@@H]12 18.2% [at 11.4 µM] and 1.03% [at 11.4 µM]
